We go through 154 variants from a collection of fitness landscapes (doi:10.1016/j.celrep.2020.107928).

Sequences and labels used below:
B1: Caulobacter ParB omega fusion; a variant is named by its letters at X, in order, B8GW30 (parent)
chain: MESVVVGEPGMSEGRRGLGRGLSALLGEVDAAPAQAPGEQLGGSREAPIEILQRNPDQPRRTFREEDLEDLSNSIREKGVLQPILVRPSPDTAGEYQIVAGERAWRAAQRAGLKTVPIMVRELDDLAVLEIGIIENVQRADLNVLEEALSYKVLMEKFERTQENIAQTIGKSXSHVANXMRLLXLPDEVQSYLVSGELTAXHARAIAAAADPVALAKQIIEGGLSVRETEALARKAPNLSAGKSKGGRPPRVKDTDTQALESDLSSVLGLDVSIDHRGSTGTLTITYATLEQLDDLCNRLTRGI

The full ranking holds about 81,000 sequences; the median of “one-hybrid fitness for binding NBS DNA” is about -0.1, and the highest 2% start at about 0.36. The sample holds the highest values, similar sequences and a random draw of the others, so the mix is not that of the screen.

Variants of B1 are the subject of this experiment. The experiment can be described thus: one-hybrid fitness for binding NBS DNA (the Noc-binding site; scaled: cognate 1, non-cognate 0); higher = stronger binding. The following applies: with NBS DNA site. In a few lines: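 Caulobacter ParB libraries with four specificity codons randomised were screened by bacterial one-hybrid selection in the E. coli USO strain, using a HIS3 reporter whose site lies 19 bp from the promoter. Selection ran for 48 hours at 37°C on M9 lacking histidine, with 0.1 mM IPTG and 5 mM 3-AT. Plasmids were Illumina-sequenced before and after selection, three replicate libraries were pooled, and variants with under 10 reads were dropped. Fitness is the log change in each variant's read ratio to wild type, rescaled against the cognate and non-cognate sites.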
In the case of GWLP, the “one-hybrid fitness for binding NBS DNA” value is no more than 0.2. Turning to QKRD, the “one-hybrid fitness for binding NBS DNA” value is 0.268. The same measure for QKRH: 0.579; for YTAV: no more than 0.2; for HGTI: no more than 0.2. The same measure for VPLE: no more than 0.2; for AYGD: no more than 0.2; for RKKE: no more than 0.2. As for KHKY, the “one-hybrid fitness for binding NBS DNA” value is no more than 0.2. With QKDH, the “one-hybrid fitness for binding NBS DNA” value turned out to be 0.521. Regarding QKGD, the “one-hybrid fitness for binding NBS DNA” value is no more than 0.2. Regarding QKRP, the “one-hybrid fitness for binding NBS DNA” value was 0.261.

As to QKRS, the “one-hybrid fitness for binding NBS DNA” value came out at 0.677. Turning to QKGS, the “one-hybrid fitness for binding NBS DNA” value is 0.465. Turning to QKRI, the “one-hybrid fitness for binding NBS DNA” value came to 0.301. As to QKDD, the “one-hybrid fitness for binding NBS DNA” value was no more than 0.2. In the case of QKGH, the “one-hybrid fitness for binding NBS DNA” value came out at 0.228. Regarding QKNH, the “one-hybrid fitness for binding NBS DNA” value amounted to 0.286. The same measure for MPKT: no more than 0.2; for RGWG: no more than 0.2.

Turning to DTNG, the “one-hybrid fitness for binding NBS DNA” value is no more than 0.2. The same measure for IIGR: no more than 0.2. Consider VAWT, for which the “one-hybrid fitness for binding NBS DNA” value was no more than 0.2. For the variant RYSG, the “one-hybrid fitness for binding NBS DNA” value is no more than 0.2. Consider RYSS, for which the “one-hybrid fitness for binding NBS DNA” value is 0.437.

With RYQD, the “one-hybrid fitness for binding NBS DNA” value is no more than 0.2. RYQH: the “one-hybrid fitness for binding NBS DNA” value is no more than 0.2. The same measure for RYSH: no more than 0.2; for RYSC: no more than 0.2; for RYST: 0.452. The same measure for RYRN: no more than 0.2; for RYQS: 0.386.

In the case of RYRD, the “one-hybrid fitness for binding NBS DNA” value is no more than 0.2. The same measure for RYRS: 0.572; for RYSN: no more than 0.2.

On to MMDT, for which the “one-hybrid fitness for binding NBS DNA” value was no more than 0.2. The same measure for HANR: no more than 0.2. The same measure for IMHC: no more than 0.2; for VAPN: no more than 0.2. Regarding GWLG, the “one-hybrid fitness for binding NBS DNA” value is no more than 0.2.

Take KQKS: the “one-hybrid fitness for binding NBS DNA” value was no more than 0.2. FLVG: the “one-hybrid fitness for binding NBS DNA” value was no more than 0.2.

For LDND, the “one-hybrid fitness for binding NBS DNA” value is no more than 0.2.

For SIIL, the “one-hybrid fitness for binding NBS DNA” value is no more than 0.2.

Turning to AHHA, the “one-hybrid fitness for binding NBS DNA” value is no more than 0.2. Consider SHVW, for which the “one-hybrid fitness for binding NBS DNA” value is no more than 0.2. Take CFRT: the “one-hybrid fitness for binding NBS DNA” value is no more than 0.2. As to RYHS, the “one-hybrid fitness for binding NBS DNA” value is 0.441.

In the case of RYND, the “one-hybrid fitness for binding NBS DNA” value is no more than 0.2. RYNS: the “one-hybrid fitness for binding NBS DNA” value stood at 0.497. The value for RYHD was no more than 0.2.

For the variant RYIS, the “one-hybrid fitness for binding NBS DNA” value was no more than 0.2. RYHN: the “one-hybrid fitness for binding NBS DNA” value is no more than 0.2. The same measure for RYYS: 0.371; for RYCS: 0.395; for RYCH: no more than 0.2.

Take RYWS: the “one-hybrid fitness for binding NBS DNA” value was no more than 0.2. In the case of RYCP, the “one-hybrid fitness for binding NBS DNA” value was no more than 0.2. The same measure for RYDS: no more than 0.2; for EYQC: no more than 0.2.

As for RKSA, the “one-hybrid fitness for binding NBS DNA” value is 0.284. Consider PEMV, for which the “one-hybrid fitness for binding NBS DNA” value was no more than 0.2. The same measure for LCRH: no more than 0.2. The same measure for YRHS: no more than 0.2. As to RYQY, the “one-hybrid fitness for binding NBS DNA” value was no more than 0.2. The value for RYGS was 0.426.

As for RYHT, the “one-hybrid fitness for binding NBS DNA” value was 0.45.

As for RYQT, the “one-hybrid fitness for binding NBS DNA” value is 0.381.

As to RYGF, the “one-hybrid fitness for binding NBS DNA” value was no more than 0.2.

On to RYQF, for which the “one-hybrid fitness for binding NBS DNA” value was no more than 0.2. The same measure for RYGN: no more than 0.2; for RYHG: no more than 0.2; for RYGT: 0.373. The same measure for RYGC: no more than 0.2; for RYGD: no more than 0.2; for RYHQ: no more than 0.2. The value for TIRS was no more than 0.2; that for SHCW was no more than 0.2; that for PSRV was no more than 0.2.

In the case of QMAC, the “one-hybrid fitness for binding NBS DNA” value is no more than 0.2. As to DGSR, the “one-hybrid fitness for binding NBS DNA” value was no more than 0.2.

Consider HLCR, for which the “one-hybrid fitness for binding NBS DNA” value is no more than 0.2. The value for TSRL was no more than 0.2; that for VDPI was no more than 0.2. The same measure for VKWG: no more than 0.2; for NFAR: no more than 0.2; for TAGV: no more than 0.2. Turning to RRAG, the “one-hybrid fitness for binding NBS DNA” value worked out at 0.357. The value for RRFR was 0.728; that for RRAR was 0.757.

In the case of RRAM, the “one-hybrid fitness for binding NBS DNA” value turned out to be 0.306.

For NERC, the “one-hybrid fitness for binding NBS DNA” value was no more than 0.2.

For VQTI, the “one-hybrid fitness for binding NBS DNA” value was no more than 0.2.

On to RMTM, for which the “one-hybrid fitness for binding NBS DNA” value is no more than 0.2. The same measure for VKPG: no more than 0.2. Regarding MIPC, the “one-hybrid fitness for binding NBS DNA” value is no more than 0.2. The value for QIAH was no more than 0.2; that for QPAR was no more than 0.2. The value for QIAR was 0.397. For QIFR, the “one-hybrid fitness for binding NBS DNA” value turned out to be 0.301.

Regarding QSAD, the “one-hybrid fitness for binding NBS DNA” value is no more than 0.2. The value for QEAR was no more than 0.2; that for QSAH was no more than 0.2. With QSAR, the “one-hybrid fitness for binding NBS DNA” value worked out at 0.526. As to QCAR, the “one-hybrid fitness for binding NBS DNA” value turned out to be 0.643. On to PIRY, for which the “one-hybrid fitness for binding NBS DNA” value was no more than 0.2.

Consider TWMC, for which the “one-hybrid fitness for binding NBS DNA” value is no more than 0.2. The value for IDTL was no more than 0.2; that for TIIR was no more than 0.2. The value for NVDM was no more than 0.2; that for SALS was no more than 0.2. Regarding QLKN, the “one-hybrid fitness for binding NBS DNA” value was 0.365. On to QLKS, for which the “one-hybrid fitness for binding NBS DNA” value is 0.573. QPKN: the “one-hybrid fitness for binding NBS DNA” value was no more than 0.2. For the variant QLVN, the “one-hybrid fitness for binding NBS DNA” value was no more than 0.2. The value for QLKP was no more than 0.2; that for QLKH was 0.487. The value for QLKD was no more than 0.2; that for QCKN was 0.445. The same measure for QLVH: no more than 0.2; for QLKQ: 0.331; for QSKN: 0.359. Take QLVS: the “one-hybrid fitness for binding NBS DNA” value is no more than 0.2. On to HLWL, for which the “one-hybrid fitness for binding NBS DNA” value is no more than 0.2. The same measure for WMPR: no more than 0.2; for DMKY: no more than 0.2; for PLDP: no more than 0.2.

With TIRA, the “one-hybrid fitness for binding NBS DNA” value was no more than 0.2.

As to EGSN, the “one-hybrid fitness for binding NBS DNA” value is no more than 0.2.

On to LRCP, for which the “one-hybrid fitness for binding NBS DNA” value is no more than 0.2. The same measure for GCSF: no more than 0.2.

Turning to HDFR, the “one-hybrid fitness for binding NBS DNA” value was no more than 0.2. The value for DATM was no more than 0.2; that for TSVL was no more than 0.2; that for CRHF was no more than 0.2. The same measure for RHIT: 0.243; for RAQT: 0.395; for RHLT: 0.33.

Turning to RAQC, the “one-hybrid fitness for binding NBS DNA” value is no more than 0.2. The value for RDQT was no more than 0.2. The value for RHPT was no more than 0.2. The same measure for RHRT: 0.583; for RAQP: no more than 0.2; for RFQT: 0.242. Turning to RSQT, the “one-hybrid fitness for binding NBS DNA” value was 0.418.

As to RHYT, the “one-hybrid fitness for binding NBS DNA” value is 0.287.

With RHQT, the “one-hybrid fitness for binding NBS DNA” value came to 0.39. The same measure for CHYG: no more than 0.2. The value for ASMD was no more than 0.2. In the case of FIRR, the “one-hybrid fitness for binding NBS DNA” value was no more than 0.2. The same measure for MIQP: no more than 0.2; for RCQT: 0.513; for RPQT: no more than 0.2. Take RIQT: the “one-hybrid fitness for binding NBS DNA” value was 0.329.
